In PubChem BioAssay (NCI):
About 79,000 compounds went through this panel and 15% of them were active in at least one assay; those are over-represented in the sample as a whole. Calls of active or inactive are those of the source. Cut-off read from the data, not from the text of the source: active = growth inhibition above about 70%; inactive = the rest.

How the values were obtained:
[1] = NCI Yeast Anticancer Drug Screen. Data for the rad52 strain (AID 147);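 note: 0% = growth of vehicle-treated control cultures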; details: S. cerevisiae rad52 mutant growth inhibition, active compounds read high
Outline: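 Growth of repair-deficient yeast cells was compared between compound-treated and vehicle-treated cultures to give percent inhibition.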

[2] = NCI Yeast Anticancer Drug Screen. Data for the wt1 strain (AID 149);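 note: 0% = growth of vehicle-treated wt1 cultures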; details: S. cerevisiae wt1 strain (SPY 50644) growth inhibition, active compounds read high
Outline: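 Each compound is tested on wt1 yeast and the loss of growth versus vehicle gives the inhibition value.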

[3] = NCI Yeast Anticancer Drug Screen. Data for the rad50EPP+ strain (AID 151);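 note: 0% = growth of vehicle-treated control cultures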; details: S. cerevisiae rad50 mutant strain, active compounds read high
Outline: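 Measured: growth inhibition of rad50EPP+ yeast. Reference: vehicle-treated controls. Screen uses strains with defined genetic alterations in DNA damage repair or cell cycle control.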

[4] = NCI Yeast Anticancer Drug Screen. Data for the mgt1 strain (AID 153); details: S. cerevisiae mgt1 mutant growth inhibition, active compounds read high
Outline: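 Compounds were applied to mgt1 mutant yeast, and growth was then compared against vehicle-treated control cultures to give percent inhibition.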

[5] = NCI Yeast Anticancer Drug Screen. Data for the rad50 strain (AID 155);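 note: 0% = growth of vehicle-only cultures of the same strain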; details: S. cerevisiae rad50 strain growth inhibition, active compounds read high
Outline: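 Vehicle-treated cultures provide the reference for the growth inhibition reported for compound-exposed, repair-deficient yeast.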

[6] = NCI Yeast Anticancer Drug Screen. Data for the mec2-1 strain (AID 157); details: S. cerevisiae mec2-1 strain, active compounds read high
Outline: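 Compounds were applied to mec2-1 yeast cells. Their growth was then compared with that of vehicle-treated cultures to give growth inhibition.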

[7] = NCI Yeast Anticancer Drug Screen. Data for the rad14 strain (AID 159);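 note: 0% = growth of vehicle-treated control cultures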; details: S. cerevisiae rad14 strain growth inhibition, active compounds read high
Outline: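 Inhibition of growth is reported for a repair-deficient yeast mutant following compound treatment, calculated relative to cultures that received vehicle.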

[8] = NCI Yeast Anticancer Drug Screen. Data for the sgs1 mgt1 strain (AID 161);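 note: 0% = growth of cultures given vehicle only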; details: S. cerevisiae sgs1 mgt1 strain, active compounds read high
Outline: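 This yeast growth screen uses a strain with defined DNA-repair lesions; compound-treated growth is compared with vehicle-treated growth.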

[9] = NCI Yeast Anticancer Drug Screen. Data for the CLN2oe strain (AID 163);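 note: 0% = growth of vehicle-only control cultures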; details: S. cerevisiae CLN2oe strain, active compounds read high
Outline: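 Cells of an engineered yeast line with disturbed cell-cycle regulation are treated with compound. Inhibition of growth is then calculated relative to the vehicle-treated reference.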

[10] = NCI Yeast Anticancer Drug Screen. Data for the cln2 rad14 strain (AID 165);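 note: 0% = growth equal to vehicle treated cultures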; details: S. cerevisiae cln2 rad14 strain, active compounds read high
Outline: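 Strain: cln2 rad14 yeast, altered in cell cycle control and DNA damage repair. Read-out: growth inhibition vs vehicle.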

[11] = NCI Yeast Anticancer Drug Screen. Data for the bub3 strain (AID 167); details: S. cerevisiae bub3 mutant strain, active compounds read high
Outline: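 Mutant yeast screening strain plus compound; vehicle-treated cultures serve as the 0% inhibition reference.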

[12] = NCI Yeast Anticancer Drug Screen. Data for the wt2 strain (AID 169); details: S. cerevisiae wt2 strain growth inhibition, active compounds read high
Outline: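 Growth of compound-treated yeast is measured and expressed as inhibition relative to vehicle-only controls.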

[13] = NCI Yeast Anticancer Drug Screen. Data for the mlh1 strain (AID 171);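 note: 0% = growth of vehicle-treated control cultures of the same strain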; details: S. cerevisiae mlh1 strain growth inhibition, active compounds read high
Outline: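 Test agents were incubated with yeast bearing a defined DNA damage repair or cell cycle control alteration; values are growth inhibition normalised to vehicle-treated cultures.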

[14] = NCI Yeast Anticancer Drug Screen. Data for the sgs1 strain (AID 173);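 note: 0% = growth of vehicle-only control cultures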; details: S. cerevisiae sgs1 mutant, active compounds read high
Outline: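 Strain with an altered DNA repair or cell cycle pathway exposed to compound. Growth then measured. Value = inhibition versus vehicle control.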

[15] = NCI Yeast Anticancer Drug Screen. Data for the mlh1 rad18 strain (AID 175); details: S. cerevisiae mlh1 rad18 strain growth inhibition, active compounds read high
Outline: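 A repair-deficient yeast strain is exposed to test compound, and growth is scored relative to vehicle-treated controls.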

[16] = NCI Yeast Anticancer Drug Screen. Data for the rad18 strain (AID 177); details: S. cerevisiae rad18 mutant growth inhibition, active compounds read high
Outline: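 DNA-repair-defective yeast; compound treatment; growth inhibition scored against vehicle.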

[17] = at 5.0 µM (retest, dose inferred, filed as 0.5)
[18] = at 50.0 µM (retest, dose inferred, filed as 5.0)

Measured: growth inhibition

COC1=C(OC)C(=O)C(Sc2ccc3ccccc3c2)=CC1=O
inactive: [1]; at 1.2 µM -19% | [1]; at 3.7 µM -19% | [1]; at 11.0 µM 56% | [2]; at 1.2 µM -73% | [2]; at 3.7 µM -61% | [2]; at 11.0 µM -13% | [3]; at 1.2 µM -29% | [3]; at 3.7 µM -10% | [3]; at 11.0 µM 67% | [4]; at 1.2 µM -46% | [4]; at 3.7 µM -47% | [4]; at 11.0 µM 8% | [5]; at 1.2 µM -15% | [5]; at 3.7 µM 0% | [5]; [17] 17% | [5]; at 11.0 µM 19% | [6]; at 1.2 µM -69% | [6]; at 3.7 µM -40% | [6]; [17] 29% | [6]; at 11.0 µM 19% | [7]; at 1.2 µM -18% | [7]; at 3.7 µM -8% | [7]; at 11.0 µM 64% | [8]; [17] 5% | [9]; at 1.2 µM 5% | [9]; at 3.7 µM 19% | [9]; at 11.0 µM 45% | [10]; [17] 4% | [10]; [18] -12% | [11]; at 1.2 µM -11% | [11]; at 3.7 µM 0% | [11]; [17] 3% | [11]; at 11.0 µM -3% | [12]; at 1.2 µM -35% | [12]; at 3.7 µM -43% | [12]; at 11.0 µM 33% | [13]; at 1.2 µM -39% | [13]; at 3.7 µM -38% | [13]; at 11.0 µM 25% | [14]; at 1.2 µM -25% | [14]; at 3.7 µM -17% | [14]; at 11.0 µM 23% | [15]; [17] 47% | [16]; at 1.2 µM -36% | [16]; at 3.7 µM -25% | [16]; at 11.0 µM 58%
active: [1]; at 33.0 µM 93% | [1]; at 100.0 µM 92% | [2]; at 33.0 µM 94% | [2]; at 100.0 µM 92% | [3]; at 33.0 µM 95% | [3]; at 100.0 µM 97% | [4]; at 33.0 µM 94% | [4]; at 100.0 µM 92% | [5]; at 33.0 µM 92% | [5]; [18] 97% | [5]; at 50.0 µM 89.4% | [5]; at 100.0 µM 83% | [6]; at 33.0 µM 95% | [6]; [18] 98% | [6]; at 50.0 µM 93.3% | [6]; at 100.0 µM 89% | [7]; at 33.0 µM 96% | [7]; at 100.0 µM 93% | [8]; [18] 80% | [8]; at 50.0 µM 91.8% | [9]; at 33.0 µM 85% | [9]; at 100.0 µM 87% | [10]; at 50.0 µM 85.8% | [11]; at 33.0 µM 89% | [11]; [18] 79% | [11]; at 50.0 µM 91.2% | [11]; at 100.0 µM 87% | [12]; at 33.0 µM 96% | [12]; at 100.0 µM 94% | [13]; at 33.0 µM 95% | [13]; at 100.0 µM 95% | [14]; at 33.0 µM 93% | [14]; at 100.0 µM 93% | [15]; [18] 96% | [15]; at 50.0 µM 89.6% | [16]; at 33.0 µM 92% | [16]; at 100.0 µM 87%

CC(C)(CCCCC(C)(C)[N+](C)(C)C)[N+](C)(C)C
active: [5]; at 50.0 µM 85.2% | [6]; at 50.0 µM 88.5% | [8]; at 50.0 µM 89.1% | [10]; at 50.0 µM 87.2% | [11]; [18] 98% | [11]; at 50.0 µM 85.5% | [15]; at 50.0 µM 91.5%
inactive: [1]; at 1.2 µM -4% | [1]; at 3.7 µM -6% | [1]; at 11.0 µM -5% | [1]; at 33.0 µM -10% | [1]; at 100.0 µM -1% | [2]; at 1.2 µM -2% | [2]; at 3.7 µM 0% | [2]; at 11.0 µM -1% | [2]; at 33.0 µM -1% | [2]; at 100.0 µM 1% | [3]; at 1.2 µM -3% | [3]; at 3.7 µM -4% | [3]; at 11.0 µM 0% | [3]; at 33.0 µM -1% | [3]; at 100.0 µM -2% | [4]; at 1.2 µM -4% | [4]; at 3.7 µM -3% | [4]; at 11.0 µM -4% | [4]; at 33.0 µM -16% | [4]; at 100.0 µM -2% | [5]; at 1.2 µM -10% | [5]; at 3.7 µM -18% | [5]; [17] 4% | [5]; at 11.0 µM -25% | [5]; at 33.0 µM -4% | [5]; [18] 54% | [5]; at 100.0 µM -2% | [6]; at 1.2 µM 0% | [6]; at 3.7 µM 1% | [6]; [17] 21% | [6]; at 11.0 µM 0% | [6]; at 33.0 µM 1% | [6]; [18] 42% | [6]; at 100.0 µM -1% | [7]; at 1.2 µM -2% | [7]; at 3.7 µM -2% | [7]; at 11.0 µM -4% | [7]; at 33.0 µM -4% | [7]; at 100.0 µM -2% | [8]; [17] 0% | [8]; [18] 31% | [9]; at 1.2 µM -4% | [9]; at 3.7 µM -2% | [9]; at 11.0 µM 2% | [9]; at 33.0 µM -3% | [9]; at 100.0 µM -1% | [10]; [17] 44% | [10]; [18] 52% | [11]; at 1.2 µM -1% | [11]; at 3.7 µM 0% | [11]; [17] -1% | [11]; at 11.0 µM -1% | [11]; at 33.0 µM 0% | [11]; at 100.0 µM 0% | [12]; at 1.2 µM -2% | [12]; at 3.7 µM -2% | [12]; at 11.0 µM -5% | [12]; at 33.0 µM -5% | [12]; at 100.0 µM -1% | [13]; at 1.2 µM 1% | [13]; at 3.7 µM 1% | [13]; at 11.0 µM 0% | [13]; at 33.0 µM 0% | [13]; at 100.0 µM -1% | [14]; at 1.2 µM -1% | [14]; at 3.7 µM 1% | [14]; at 11.0 µM -2% | [14]; at 33.0 µM 0% | [14]; at 100.0 µM 0% | [15]; [17] 10% | [15]; [18] 35% | [16]; at 1.2 µM -4% | [16]; at 3.7 µM 0% | [16]; at 11.0 µM -2% | [16]; at 33.0 µM -3% | [16]; at 100.0 µM -3%
